GPT2 inhibitor = Primary qHTS assay for inhibitors of Glutamate pyruvate transaminase 2 (GPT2). Recombinant GPT2, coupled pyruvate oxidase/HRP Amplex Red fluorescence. Alanine aminotransferase 2 (Homo sapiens), Q8TD30. Potency, µM (doses to about 57.7 µM), without a hit: top-dose activity change, negative = inhibition, usual class: inhibitors. 100,000 compounds, 0.25% hits; further: nearly all actives have a fitted effect of over 60% in size
Target sequence (Q8TD30 whole entry, looked up): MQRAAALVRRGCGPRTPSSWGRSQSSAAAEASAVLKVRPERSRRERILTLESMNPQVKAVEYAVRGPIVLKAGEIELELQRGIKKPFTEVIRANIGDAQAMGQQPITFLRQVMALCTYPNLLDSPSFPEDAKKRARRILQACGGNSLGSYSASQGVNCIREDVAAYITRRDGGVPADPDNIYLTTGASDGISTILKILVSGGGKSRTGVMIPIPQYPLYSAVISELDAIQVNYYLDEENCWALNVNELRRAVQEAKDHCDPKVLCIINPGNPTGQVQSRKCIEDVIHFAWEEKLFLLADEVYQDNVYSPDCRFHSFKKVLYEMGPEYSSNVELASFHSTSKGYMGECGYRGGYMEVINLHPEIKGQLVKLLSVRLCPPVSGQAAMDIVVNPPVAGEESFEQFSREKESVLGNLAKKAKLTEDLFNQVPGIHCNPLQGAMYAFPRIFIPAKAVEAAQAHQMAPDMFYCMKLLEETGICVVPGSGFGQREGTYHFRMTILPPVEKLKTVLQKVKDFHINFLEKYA
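Fluorescence read-out: pyruvate from GPT2 turnover coupled to pyruvate oxidase, HRP and Amplex Red (0.2mM ThPP, 0.2U/mL PO and HRP, 50uM Amplex final). Substrates 250uM a-KG, 2mM L-alanine; enzyme 10ng/uL; 30 min RT.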
FLuc inh = Firefly luciferase inhibition profiling of diverse chemical library using quantitative high-throughput screening; 76,000 compounds, 2.5% hits; Luciferin 4-monooxygenase (Photinus pyralis), P08659; Potency, µM (doses to about 115 µM), hits mostly inhibitors; AID 1347043, 2019; purified P. pyralis luciferase, luminescence, biochemical; further: nearly all actives have a fitted effect of over 65% in size
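Luminescence read by CCD imaging after purified firefly luciferase (10nM final) was added to substrate buffer holding 10uM D-luciferin and 10uM ATP, pH 7.5, pre-dosed with compound.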
HEK293 tox = Cytotoxic Profiling in HEK 293 Cell Line of Diverse Libraries Using Quantitative High-Throughput Screening | HEK 293 viability, ATP luminescence (CellTiter-Glo), 48-72 h | Potency, µM (highest dose often 115 µM), without a hit: top-dose activity change, negative = cytotoxicity, hits mostly inhibitors | 94,000 compounds, 6.6% hits | AID 1345083, 2018; further: nearly all actives have a fitted effect of over 60% in size
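HEK 293 cells at 250 cells/well were exposed to compounds by pintool transfer for 48 or 72 hr at 37 degree Celsius, 5% CO2. Viability was read as ATP-coupled luminescence with CellTiter-Glo after 10 min at room temperature.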
NIH3T3 tox = Cytotoxic Profiling in NIH 3T3 Cell Line of Diverse Libraries Using Quantitative High-Throughput Screening; 94,000 compounds, 4.3% hits; NIH 3T3 viability, CellTiter-Glo ATP luminescence, 48-72 h; Potency, µM (highest dose often 96.7 µM), inactives show top-dose activity change, negative = cytotoxicity, usual class: inhibitors; further: nearly all actives have a fitted effect of over 55% in size
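Cells were seeded at 400 per well, treated with pin-transferred compound, and kept 48 or 72 hr at 37 °C before CellTiter-Glo addition and luminescence imaging of cellular ATP.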
hNpr1 antagonist = Natriuretic polypeptide receptor (hNpr1) antagonism - Primary qHTS. Atrial natriuretic peptide receptor 1 (Homo sapiens), P16066. 76,000 compounds, 1.6% hits. Potency, µM (highest dose often 46.3 µM), for inactives: at the highest dose activity change, negative = inhibition, actives largely listed as inhibitors. HEK293 hNpr1 GloSensor cGMP, ANP-stimulated luminescence; calls by dose curve; further: nearly all actives have a fitted effect of over 60% in size
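HEK293 cells stably expressing human Npr1 and cGMP GloSensor pGS-40F, loaded 2 h with 2% GloSensor reagent, given compound 30 min at room temperature. Luminescence read before and 20 min after 0.1 nM hNppA.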
Starred values were filed as active, the others as inactive; i = inactive; ? = inconclusive; · = no result shown; [ ] = dose if it differs, or a comment. In the library only some 10% were active in any assay of this set; here they are far more common. Unless noted, the call rests on the fitted dose curve; in most records, active means well fitted curve in the direction sought with a large enough effect; inconclusive means small, poorly fitted or top-dose-only effect, or another doubt; inactive means no such curve, though single readings can be large; an effect the other way counts as inactive or inconclusive. On the % scale 0 is the no-effect control and ±100 the full control effect; potency means the concentration at half of the fitted maximal effect.

SMILES	GPT2 inhibitor	FLuc inh	HEK293 tox	NIH3T3 tox	hNpr1 antagonist
CCC1Oc2ccc(NC(=O)Cc3ccc(OC)cc3)cc2CN(Cc2ccc(OC)cc2)C1=O (stereo unspecified)	?	i	?	?	-12%
CC1=C[C@@H](CN2CCN(c3ccccn3)CC2)[C@H](C(C)C)C[C@H]1Cc1nnc(-c2ccccc2)o1	?	i	40µM*	?	-28%
CCCN1CCCCC12Cc1ccccc1CN(C(=O)C1CCCC1)C2 (stereo unspecified)	i	·	?	?	·
CCC(=O)NCc1cccnc1Oc1ccccc1OC	i	i	-5%	i	3%
COc1ccc(CNC(=O)N2CCc3nc(-c4ccccc4)[nH]c3C2)cc1	i	·	?	?	·
CCn1ncc(NC(=O)Cn2ncc3cc(-c4ccc(C(=O)N(C)C)cc4)ccc32)n1	?	6.3µM*	45µM*	-21%	-12%
COc1ccc(CNC(=O)N2CCCC2c2noc(COc3ccc(C)cc3)n2)cc1 (stereo unspecified)	i	i	?	?	-18%
Cc1ccc(-n2nc(C)c([C@@H]3C=C[C@@H](NS(=O)(=O)c4cccs4)C3)c2C)cc1Cl	?	?	45µM*	35µM*	?
COc1ccc(F)cc1-c1ccc(CN2CCC(NC(=O)c3ccccn3)C2)cc1 (stereo unspecified)	·	·	?	45µM*	·
Cc1ccc2nc(CO[C@H]3CN(Cc4ccc(C(F)(F)F)cc4)C[C@H]3F)[nH]c2c1	-8%[88.5 µM]	i	?	?	?
O=C(C1CCCN([S+](=O)([O-])c2cccc(C(F)(F)F)c2)C1)N1CCC(N2CCOC2=O)CC1 (stereo unspecified)	1%	·	?	-35%	·
CCc1nc2nccc(-c3cc(OC)c(OC)c(OC)c3)n2n1	-9%	i	-27%	?	-3%
O=C(C1CCCN1[S+](=O)([O-])c1cccs1)N1CCC(c2nc3ccncc3[nH]2)C1 (stereo unspecified)	i	·	i	-4%	·
COCCNC(=O)c1cc(-c2cccc(C(F)(F)F)c2)nc2c1cnn2C	-2%	·	-3%	-36%	·
C=CCNC(=O)[C@@H]1Cc2cn(Cc3nccn3C)c3cccc(c23)[C@H](CC(C)C)N1	?	i	?	79µM*	-2%[70.6 µM]
COc1ccc(F)cc1-c1ccc(CN2CCC(NC(=O)c3ccc(Cl)cc3)C2)cc1 (stereo unspecified)	·	·	?	14µM*	·
O=C1CCCCCN1C1CCN(Cc2cccc3ccccc23)CC1	-3%[88.5 µM]	i	79µM*	79µM*	2%[70.6 µM]
CCc1ccccc1S(=O)(=O)N1CCCC(Cn2c(C3CC3)nc3cccnc32)C1 (stereo unspecified)	0%	i	40µM*	?	-19%
Cc1cccc(CNC(=O)Cc2ccc(N(Cc3ccc(F)cc3)C(=O)c3ccco3)cc2)c1	-29%	i	?	40µM*	-15%
O=C(c1ccc(Cl)cc1)N1CCN(c2ccc3nnc(-c4ccccc4)n3n2)CC1	·	·	?	45µM*	·
CCS(=O)(=O)c1ccc2oc([C@H]3CCN(Cc4ccc(OC)cc4)C3)nc2c1	-17%[88.5 µM]	i	63µM*	?	?
COc1ccc(Cn2c3c(c(=O)n2Cc2ccccc2)CCN(C(=O)c2cocn2)C3)cc1	-19%	i	i	25µM*	8%
COc1ccc(C(=O)NC2CCCN(Cc3ccc(-c4cccc(OC)c4)cc3)C2)cc1 (stereo unspecified)	i	·	35µM*	-37%	·
CCOc1ccc2c(n1)CCN(C(=O)NC1CCCC1)C2	i	i	6%	-2%	0%
CC(C)n1cc(CN(C)C(=O)c2cc(COc3ccccc3)on2)cn1	i	?	?	?	0%
SMILES	GPT2 inhibitor	FLuc inh	HEK293 tox	NIH3T3 tox	hNpr1 antagonist
CC(=O)Nc1ccc(CN(C)Cc2cccc(C(F)(F)F)c2)cc1	-8%	·	?	-26%	·
Cc1nn(-c2ccccc2)c(C)c1[C@@H]1C=C[C@@H](NCc2cccc(C#N)c2)C1	-8%[88.5 µM]	i	63µM*	?	-13%[70.6 µM]
COc1cccc(-c2ccc(CN3CCCC(NC(C)=O)C3)cc2)c1 (stereo unspecified)	i	·	?	-41%	·
Cc1ccc(Nc2ccnc(N3CCCC3C(=O)NCc3ccccc3)n2)cc1 (stereo unspecified)	i	·	?	?	·
COCCn1c(=O)c(C(=O)N2CCN(C(=O)OC)CC2)nc2cccnc21	i	·	i	0%	·
COc1ccc(-n2c(=O)c3c(n2Cc2ccccc2)CN(C(=O)c2cccc(O)c2)CC3)cc1	-7%	i	-4%	?	3%
COc1ccc(NC(=O)c2ccc3c(c2)C2(CCN(C)C2)CN3CC2CC2)cc1 (stereo unspecified)	?	i	50µM*	25µM*	-5%[70.6 µM]
O=C(CC(c1ccc(Cl)cc1)c1c[nH]c2ccc([N+](=O)[O-])cc12)N1CCOCC1 (stereo unspecified)	-19%	i	40µM*	?	?
Cc1ccc(Nc2ccnc(N3CCCC3C(=O)NCCCc3ccccc3)n2)cc1 (stereo unspecified)	i	·	40µM*	?	·
OC[C@@H]1CN(Cc2ccccc2F)C[C@H]1c1nc(-c2ccncc2)no1	-4%	i	?	-26%	-25%
COc1ccc(CN2CC[C@H](c3nc4ccc(OC)cc4[nH]3)C2)cc1	i	?	?	?	-4%[70.6 µM]
COc1ccccc1-c1nc2cnccn2c1NCCC(=O)N1CCc2ccccc21	-28%	i	20µM*	?	-8%
OCC1(Cc2cccc(Cl)c2)CCCN(Cc2nc(-c3ccc(F)cc3)cs2)C1 (stereo unspecified)	?	i	79µM*	?	-23%
O=C(c1cc(-c2cc(Cl)cc(Cl)c2)c2cccn2n1)N1CCN(Cc2ccccc2)CC1	i	·	?	?	·
COc1ccc(C(=O)NCc2nnc3ccc(-c4ccc(F)cc4)nn23)c(OC)c1	-10%	i	-16%	-9%	18%
COc1cccc(-c2ccc(C(=O)N3CCC(C(=O)NC4CCCCC4)CC3)cc2)c1	-11%	·	?	?	·
COc1cc(C(=O)NC2CCN(c3cc(-c4ccc(F)cc4)[nH]n3)CC2)cc(OC)c1OC	-2%	i	?	-22%	4%

Screening data (PubChem)
